# In PubChem BioAssay AID1376 (SRMLSC, 2008):
# Out of some 220,000 compounds screened, about 530 (0.24%) were called active. Only a selection was taken, and actives are over-represented in it overall. Results with a measured potency or affinity are listed apart. Values without a mark were called inactive. No stated cut-off is given here; in the data, active means inhibition above about 13%; inconclusive means no clear call, values can overlap the other calls; inactive means below that.
# Target: Bifunctional protein GlmU (Mycobacterium tuberculosis (strain ATCC 25618 / H37Rv)) (UniProt P9WMN3)
# Assay: inhibition of mycobacterial GlmU enzyme – biochemical, glucosamine-1-phosphate acetyltransferase (AID 1376);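 further: 0% = complete reaction with vehicle and 100% = reaction without substrate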
# Details: M. tuberculosis GlmU acetyltransferase enzyme assay; hits give high values;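 tested at 30 µM in the primary screen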
# Chain of Bifunctional protein GlmU (Mycobacterium tuberculosis (strain ATCC 25618 / H37Rv)) (P9WMN3 whole entry, looked up): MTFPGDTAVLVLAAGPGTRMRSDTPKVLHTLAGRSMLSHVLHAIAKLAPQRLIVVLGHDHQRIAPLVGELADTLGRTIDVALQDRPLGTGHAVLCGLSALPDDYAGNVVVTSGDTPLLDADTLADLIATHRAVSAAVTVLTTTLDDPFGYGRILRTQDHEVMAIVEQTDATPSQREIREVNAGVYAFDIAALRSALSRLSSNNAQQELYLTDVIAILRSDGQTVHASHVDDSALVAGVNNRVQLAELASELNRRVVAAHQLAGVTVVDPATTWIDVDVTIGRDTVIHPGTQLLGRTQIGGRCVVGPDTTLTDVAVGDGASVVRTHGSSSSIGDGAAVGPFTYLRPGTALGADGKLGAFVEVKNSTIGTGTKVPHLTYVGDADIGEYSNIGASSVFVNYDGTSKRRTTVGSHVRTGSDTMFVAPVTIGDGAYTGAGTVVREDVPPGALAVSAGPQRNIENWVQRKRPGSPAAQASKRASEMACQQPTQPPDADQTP
row,Structure (SMILES),inhibition
1,COc1ccc(C(=O)NC2(C(F)(F)F)C(=O)Nc3c2c(=O)[nH]c(=O)n3CCc2ccc(OC)c(OC)c2)cc1 (centres undefined),-0.41%
2,O=C(CCN1CCN(c2ccccc2)CC1)Nc1ccc(Cl)cc1,7.38%
3,O=C1CCCC2=C1C1c3ccccc3C(=O)N1c1ccc(C(=O)c3ccccc3)cc1N2 (centres undefined),0.1%
4,C=CCOc1c2ccc(C(=O)NCc3ccc(C)cc3)cc2nn1C,1.15%
5,O=C(Cn1ccc([N+](=O)[O-])n1)N1CCCCC1,1.12%
6,Cc1cccc(N=Nc2cnc(N)s2)c1,4.97%
7,CCC1=NN2C(=N)/C(=C\c3ccc(SCc4ccco4)o3)C(=O)N=C2S1,4.74%
8,OCC#CC[N+]1(CC#Cc2ccccc2)CCOCC1,-6.73%
9,COC(=O)/C(C(C)=O)=C(/C=C/C=C/N(C)C)N(C)C,6.24%
10,Cn1cccc1/C=C1\C(=O)NC(=O)N(Cc2ccccc2)C1=O,13.2% (active)
11,CCN(CC)CCC/C(=N\O)C(O)(c1ccccc1)c1ccccc1,-1.2%
12,CCN(CC)c1ccc(/C=C2/C(=O)NC(=O)N(Cc3ccco3)C2=O)cc1,-0.51%
13,COc1cc(C=C2C(=O)c3ccccc3C2=O)ccc1O,10.6%
14,COc1ccc(C(C(=O)NC2CCCC2)N(CC2CCCO2)C(=O)Cn2nnc(-c3ccc(C)o3)n2)cc1 (centres undefined),0.08%
15,Cc1cc(C)c(C#N)c(SCC(=O)c2cccs2)n1,3.22%
16,COc1cc(/C=C2\SC(=Nc3ccc(O)cc3)NC2=O)cc(OC)c1O,69.2% (active)
17,O=C(c1ccc(O)cc1)c1ccc(C(=O)c2ccc(O)cc2)cc1,-1.69%
18,CCOC(=O)COc1cnc2ccccc2n1,1.75%
19,Cc1ccccc1NC(=S)N(CCN(C)C)C(C)c1ccco1 (centres undefined),-1.1%
20,CSc1ccccc1NC(=O)Nc1cccc(Cl)c1,1%
21,O=C(NNC(=S)NC(=O)c1cccnc1)c1ccccc1,-2.11%
22,COc1ccc(C2C=C(c3ccc(Br)s3)Nc3ncnn32)cc1OC (centres undefined),14.2% (active)
23,CCCCOc1ccc(C(=O)N2CCC(C)CC2)cc1,-0.91%
24,CCO[C@@H]1OC(C(=O)Nc2ccccc2)=C[C@H](c2ccc(Br)cc2)[C@H]1CCCO,1.98%

row,Structure (SMILES),inhibition
1,O=C1NC(=S)N(Cc2ccco2)C(=O)/C1=C\c1cccs1,96% (active)
2,Cc1csc(OCc2ccc(C#N)cc2)n1,4.28%
3,Cc1cc(N=NC(=O)c2ccccc2)ccc1O,1.4%
4,O=C(COC(=O)/C=C/c1ccccc1[N+](=O)[O-])NC1CCS(=O)(=O)C1 (centres undefined),6.21%
5,O=c1cc[nH]c2c(C(F)(F)F)cccc12,2.39%
6,Cc1ccc(C)c(NC(=S)NNC(=O)c2csc3c2CCCC3)c1,-4.85%
7,Cc1nn(Cc2c(F)cccc2Cl)c(C)c1NC(=O)C1CC1,1.68%
8,Cn1c(O)c(C=NC2CC(C)(C)NC(C)(C)C2)c(=O)n(C)c1=O,1.39%
9,O=C(NC(=S)NNC(=O)c1ccccc1O)c1cccnc1,12.9% (active)
10,O=[N+]([O-])c1c(N2CCN(CCO)CC2)nc2ccccn12,15.2% (active)
11,O=C1/C(=C\c2ccco2)SC(=S)N1c1ccccc1,8%
12,Oc1cccc2cc3cccc(O)c3c(O)c12,-0.27%
13,Cc1cc(C)n2ncc(C(=O)Nc3ccc4c(c3)OCO4)c2n1,1.37%
14,Cc1ccc(C(=O)O)cc1-c1ccc(C=C2C(=O)c3ccccc3C2=O)o1,11.7%
15,COC(=O)c1ccc(/C=N/N2CCN(Cc3ccc(C)cc3C)CC2)cc1,0.99%
16,COc1ccc(S(=O)(=O)N2CCCN(S(=O)(=O)c3ccc(OC)cc3C)CC2)c(C)c1,4.67%
17,Cc1cc(C)c2c(=O)n(CC(=O)Nc3cccc(F)c3)sc2n1,9.3%
18,C#CC[N+]1(CC#Cc2ccccc2)CCOCC1,-6.07%
19,NC(=O)CSc1nc(-c2ccccc2)nc2c1CCCC2,-3.87%
20,COc1cc(-c2ccc(Nc3ccccc3C(=O)O)c(OC)c2)ccc1Nc1ccccc1C(=O)O,27.4% (active)
21,O=C(O)[C@@H](O)[C@H](O)C(=O)O,2.76%
22,CCN(CC)C(=S)SCC(=O)c1ccccc1,2.19%
23,CCn1c(-c2csc(C(C)C)c2)n[nH]c1=S,14.3% (active)
24,O=C1c2cccc(Sc3ccccc3)c2C(=O)c2c(Sc3ccccc3)cccc21,14.2% (active)

row,Structure (SMILES),inhibition
1,O=C(O)c1cc([N+](=O)[O-])ccc1C(=O)Nc1ccccc1,0.35%
2,NCCN1CCN(CCN)CC1,-1.39%
3,COc1cc(N=c2ssnc2Cl)cc(OC)c1OC,14.1% (active)
4,O=C(O)C1C2C=CC(C3CC23)C1C(=O)O (centres undefined),1.12%
5,CC(Sc1ncc(C(F)(F)F)cc1Cl)C(=O)NC(N)=O (centres undefined),-5.25%
6,O=C(O)c1cccc(-n2cccc2/C=C2\SC(=O)N(Cc3ccccc3F)C2=O)c1,14.4% (active)
7,CCn1ncc(NC(=S)Nc2ccc3c(c2)OCO3)c1C(N)=O,-0.08%
8,CCC(=O)N/C(=N/c1nc(C)cc(C)n1)Nc1ccc(OC)cc1,7.87%
9,CC(C)(CN=C1NS(=O)(=O)c2ccccc21)CNC(=O)CN1C(=O)c2ccccc2C1=O,0.96%
10,COC(=O)c1ccc(NC(=O)CCS(=O)(=O)c2ccc(Br)cc2)cc1,3.55%
11,Cc1ccc(NC(=O)CN(C)C(=O)c2ccc(S(=O)(=O)N(C)c3ccccc3)cc2)cc1,2.55%
12,CC1CCN(C(=O)CCCOc2ccc(Cl)cc2)CC1,-3.73%
13,NS(=O)(=O)c1ccc(NC(=O)CSc2nnc(COc3ccccc3Cl)n2C2CC2)cc1,13.3% (active)
14,Cc1ccc(-c2nc(SCC(=O)NCC3CCCO3)c(-c3ccc(C)cc3)[nH]2)cc1 (centres undefined),-0.94%
15,CCN(CC)CCN(Cc1cc2ccc(C)cc2[nH]c1=O)C(=O)NC1CCCCC1,14.2% (active)
16,Cc1cnc(C)c(N2CCC(C(=O)NCc3cccs3)CC2)n1,2.06%
17,Cc1oc(C(C)(C)C)cc1C(=O)N1CCN(C(c2ccccc2)c2ccccc2)CC1,-0.86%
18,Cc1ccc(N(CC(=O)N/N=C/c2cc(C)n(-c3ccccc3)c2C)S(C)(=O)=O)c(C)c1,1.57%
19,Cc1ccc(/C=N\NC(=O)C2CC(=O)N(c3ccccc3)C2)o1 (centres undefined),3.39%
20,CCCNC(=O)c1cc(-c2ccc(OC)cc2)n(CCCOC)c1C,4.42%
21,Cc1nn(Cc2c(Cl)cccc2Cl)c(C)c1NC(=O)CCCn1nc([N+](=O)[O-])c(Cl)c1C,0.47%
22,O=C(O)C1Nc2c(C(=O)N3CCOCC3)cccc2C2C=CCC12 (centres undefined),1.95%
23,Cc1ccc(-c2nnc(CSc3nnc(COc4ccccc4)n3-c3ccc(C)cc3)o2)cc1,2.51%
24,CCc1ccccc1NC(=O)c1ccc(CN2CCC(Cc3ccccc3)CC2)cc1,3.49%

row,Structure (SMILES),inhibition
1,CC1CCN(c2ncnc3ccccc23)CC1,2.04%
2,Cc1ccc(/C=C2/NC(=O)N(Cc3ccccc3)C2=O)o1,-1.11%
3,N#C/C(=C\c1ccc(Cl)c([N+](=O)[O-])c1)c1ccccn1,-1.14%
4,O=C(NCC1CCCO1)c1nc2c(nnn2Cc2ccc(F)cc2)c(=O)[nH]1 (centres undefined),13.4% (active)
5,Cc1ccc(C2=CSC3=NS(=O)(=O)CCN23)cc1C,-2.13%
6,CCCC(=O)NNc1cc(=O)c2c(=O)n(C)c(=O)n(C)c2[nH]1,-0.71%
7,CN(C)/C=C(\C#N)C(=O)Nc1ccc(O)cc1F,-2.68%
8,COc1cc(/C=C2\SC(c3ccc(C)cc3)=NC2=O)ccc1O,7.11%
9,CCn1c(CSc2nc3ccccc3s2)nnc1SCC(N)=O,1.32%
10,COc1ccc(COc2ccccc2C(N)=O)cc1F,3.33%
11,O=C(O)C(c1ccccc1)C1(O)CCCC1 (centres undefined),13.3% (active)
12,O=C1CSC(=Nc2cccc(Cl)c2Cl)N1Cc1cccnc1,1.06%
13,COCCCN1C(=O)CS/C1=N\S(=O)(=O)c1ccccc1,5.52%
14,CCOc1ccc2c(c1)C(=O)c1cc(OCC(=O)O)ccc1-2,-3.72%
15,COc1ccc(Cc2c(O)nc(SCC(=O)c3ccc(OC)cc3)[nH]c2=O)cc1,2.96%
16,COc1ccc(CCn2c3c(c(=O)[nH]c2=O)C(NC(=O)c2cccs2)(C(F)(F)F)C(=O)N3)cc1OC (centres undefined),13.3% (active)
17,Cc1ccc(-n2c(C)cc(C(=O)CSc3n[nH]c(N)n3)c2C)cc1,-7.08%
18,N#C/C(=C\c1ccco1)c1nc2ccccc2s1,7.35%
19,CCC(=O)NCc1c(Cl)cccc1-n1cccc1,-2.25%
20,Cc1ccc2nsnc2c1S(=O)(=O)N1CCN(CCc2ccccc2)CC1,-1.69%
21,CC(=O)Oc1ccccc1N(C(C)=O)S(=O)(=O)c1cccc([N+](=O)[O-])c1,2.75%
22,COc1cc(/C=C2/CC/C(=C/c3ccc(O)c(OC)c3)C2=O)ccc1O,-0.98%
